Compounds with a hit are over-represented: about 11% of the library has one in this group of screens.
Lmaj promast = Leishmania major promastigote growth inhibition | Leishmania major promastigotes, resazurin fluorescence viability | inhibition, % at 10 µM | hit rate 9% among 200,000 | AID 1063; in the data active = inhibition above about 50%;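 note: promastigotes grown with compound for 44 hours at 28 °C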
Autophagy HCS = autophagy modulation, high-content screen; MEF GFP-LC3 puncta imaging; test concentration mostly 10 µM; calls only at 10 µM (by protocol); hit rate 0.98% among 190,000;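 active = percentage of spot-positive cells more than 3 SD above its plate mean, without a fluorescence outlier flag or 80% toxicity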;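 note: spot-positive cell cutoff set from DMSO-treated cells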
Insulin prom up = MIN6 insulin promoter up-regulation; z-score at 5 µM; MIN6 insulin promoter-GFP reporter, high-content imaging; active compounds read high; hit rate 0.3% among 190,000;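 active = z-score above 3 at 5 µM with at least 500 cells counted in the well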
Insulin prom inh = TRM-6 insulin promoter activity inhibition. TRM-6 cells (human fetal islet line), insulin promoter-eGFP reporter, imaging; reporter expression induced with tamoxifen. inhibition, % at 2 µM. hit rate 0.9% among 130,000;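 active = inhibition above the mean plus 3 SD, with well images judged a real hit on visual review, cut at about 60% in these data, passing the limit was not always enough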
WT yeast gro inh = growth inhibition of WT yeast, mitochondrial fusion screen; mitochondrial fusion phenotypic screen, WT strain; hit rate 2.1% among 190,000; inhibition, % at 10 µM; in the data active = inhibition above about 58%; tested in S. cerevisiae
* = called active by the depositor; i = inactive; . = no result given; + = active, no number.

SMILES | Lmaj promast | Autophagy HCS | Insulin prom up | Insulin prom inh | WT yeast gro inh
Nc1c2c(nc3sc4c(c13)CCCC4)CCCCCC2 | 55.1* | i | 0.15 | -340.0 | 14.8
CCOC(=O)c1ccc(NC(=O)CCOc2ccccc2)cc1 | 84.5* | i | . | 0.0 | .
O=C(O)C(Cc1ccccc1-c1ccccc1)C(=O)O | . | . | -0.69 | . | .
Cc1cc(C)cc(C(=O)NCC(=O)OCC(=O)c2cc(C)n(CC(F)(F)F)c2C)c1 | -5.4 | i | 0.2 | -14.3 | 6.8
CCN1CCN(CCOc2ccccc2OCc2ccccc2)CC1 | 8.6 | i | 2.4 | . | 4.6
N#Cc1cn(Cc2ccncc2)c(=O)[nH]c1=O | 10.0 | i | 0.05 | . | 1.8
Cc1nnc(SCc2ccccc2CSc2nnc(C)s2)s1 | 4.7 | i | -0.16 | 22.2 | 5.9
CC(C)CCOc1ccc(Cl)cc1CN1CCOCC1 | 89.4* | i | -0.06 | -28.6 | 12.5
O=C(COC(=O)c1cc[n+]([O-])cc1)NCc1ccccc1Cl | -5.8 | i | 0.31 | -66.7 | 12.7
CC(=O)c1ccc(S(=O)(=O)N2CCN(C)CC2)cc1 | -9.6 | i | 0.53 | 21.4 | -1.8
Cc1nc(NS(=O)(=O)c2ccc(Cl)s2)c2c3c(sc2n1)CCCC3 | . | . | 0.73 | . | .
Cc1c(/C(O)=C2\C(=O)C(=O)N(CCN(C)C)C2c2ccccc2)cnn1-c1ccccc1 (stereo not drawn) | . | . | -0.15 | . | .
CCOc1ccc2nc(NC(=O)c3c([N+](=O)[O-])cnn3CC)sc2c1 | 62.6* | i | 0.46 | 6.7 | 4.8
Nc1c(-c2ccccc2)cnn1C1CCS(=O)(=O)C1 (stereo not drawn) | -4.8 | i | 0.98 | -6.2 | -6.9
CN(CCCNC(=O)CSc1cc(=O)n(C)c2ccc(Cl)cc12)Cc1ccccc1 | 57.8* | i | -0.38 | -20.0 | -0.6
Clc1ccc(-c2n[nH]c3c2CCC3)c(Cl)c1 | -1.1 | i | 0.73 | 30.2 | 68.3*
COc1cccc(OCC(O)CN2CCC(Cc3ccccc3)CC2)c1 (stereo not drawn) | 95.4* | i | -0.71 | . | -2.5
O=C(c1ccc(CNc2c(N3CCCC3)c(=O)c2=O)cc1)N1CCc2ccccc2C1 | -2.2 | . | 1.66 | . | 7.0
Oc1ccc(C2=NNC(=NCc3ccc4c(c3)OCO4)SC2)c(O)c1 | -4.9 | i | 1.36 | -14.3 | -1.0
C=CCn1c(O)c(N=NC(=S)Nc2cccc(C)c2)c2ccccc21 | 98.7* | i | -1.45 | -100.0 | 14.6
COc1ccc(C2=NN(C(=O)c3cccs3)C(c3ccccc3OC)C2)cc1OC (stereo not drawn) | 26.5 | i | -0.72 | . | 66.8*
Cc1noc(C)c1COc1ccc(C(=O)Nc2cccnc2)cc1 | -2.1 | i | 0.16 | . | -2.8
CSc1cccc(CN2CCCC(CNC(=O)c3ccc(F)cc3)C2)c1 (stereo not drawn) | 77.3* | i | -0.66 | . | -7.5
COc1ccc(C(=O)Nc2ccc(N3CCN(C(=O)c4ccccc4)CC3)cc2)cc1[N+](=O)[O-] | 13.8 | i | 0.06 | . | 22.1
CCCCCNc1nc(-c2ccccc2)nc(-n2ccnc2)n1 | 39.7 | i | -0.27 | -26.7 | 13.6
SMILES | Lmaj promast | Autophagy HCS | Insulin prom up | Insulin prom inh | WT yeast gro inh
Cc1ccc(N(C(=O)CNC(=O)c2ccco2)C(C(=O)NC2CCCC2)c2cccnc2)cc1C (stereo not drawn) | -10.9 | i | -0.24 | . | -13.0
CCOc1cc(C(=O)N/N=C/C(Br)=C/c2ccccc2)cc(OCC)c1OCC | 58.4* | i | -0.19 | . | -32.9
Cn1c(=O)c2c(SCC(=O)NCCc3ccccc3)nc(C3CC3)nc2n(C)c1=O | . | . | 0.65 | . | .
COc1ccc(/C=C2\SC(=S)N(CCCC(=O)Nc3ccccn3)C2=O)cc1OC | 63.4* | i | 1.24 | -17.9 | 15.0
Cc1nc([N+](=O)[O-])c(Sc2nc3ccccc3[nH]2)n1Cc1ccccc1 | 98.6* | i | 1.78 | 19.4 | 5.3
CCOC(=O)c1ccc(NC(=O)CC2S/C(=N/N=C/c3c[nH]c4ccccc34)NC2=O)cc1 (stereo not drawn) | 62.4* | i | -0.2 | 25.0 | 10.4
CC1(C)Cc2ccccc2C2=NNC(=O)C2=N1 | 100.4* | i | -0.87 | . | -23.6
C/C(NC1CCCCC1)=C(/C#N)C(=O)NCCN1CCOCC1 | 50.0* | i | . | . | -9.3
CCCCCOP(=O)(OCCCCC)C1(NS(=O)(=O)c2ccccc2)C=CC(=O)c2ccccc21 (stereo not drawn) | 99.7* | i | -0.17 | -61.0 | 14.2
